The values below come from PubChem BioAssay (NCI).

Each structure is given as a SMILES string. The panel holds about 83,000 compounds, 20% with a hit somewhere; the sample as a whole holds those more often.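 Activity criterion: percent growth below 10, measured after cells in 96-well plates were exposed to a single compound concentration for 48 hours.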 A number with no mark means an inactive call. Activity calls are given as the source filed them.

The test system of this test is MOLT-4 leukemia. As to the kind of experiment: NCI-60 one-dose screen, 48 h (100 = growth as untreated, 0 = no growth, -100 = all killed). To be noted: 10 µM unless noted.
With `CCNC(=O)CCCCC(=O)c1c(C)[nH]c(/C=C2\N=C(c3ccc[nH]3)C=C2OC)c1C`, the growth was 79.8%. `CC(=O)OCC1OC(OCC2OC(OC(C)=O)C(OC(C)=O)C(OC(C)=O)C2OC(C)=O)C(OC(C)=O)C(OC(C)=O)C1OC(C)=O` (stereo not drawn): the growth is 104%. Turning to `Clc1ccc([I+]c2ccc(Cl)cc2Cl)c(Cl)c1`, the growth is -6.5% (active). For `CCC(=O)Oc1cc(/C=C/C(=O)O[C@H]2C[C@H]3CN4CCc5c([nH]c6cc(OC)ccc56)[C@@H]4C[C@@H]3[C@@H](C(=O)OC)[C@@H]2OC)ccc1OC`, the growth is 50.8%. As for `COC1=CC(c2ccc[nH]2)=N/C1=C\c1[nH]c(C)c(C(=O)CCCCC(=O)NCc2ccccc2)c1C`, the figure is 70.1%; as for `COc1ccc(-c2nnc(COc3ccc(NS(=O)(=O)c4ccc(OC)cc4)cc3F)o2)cc1`, 60%. The figure for `CN1CCN(c2ccc3cc(-c4nc5ccccc5[nH]4)c(=O)oc3c2)CC1` is 88.4%; for `CCC1=C[C@@H]2CN(C1)Cc1c([nH]c3ccccc13)[C@@](C(=O)OC)(c1cc3c(cc1OC)N(C=O)[C@H]1[C@@](O)(C(=O)OC)[C@H](OC(C)=O)[C@]4(CC)[C@@H]5C[C@@H]5CN5CC[C@]31[C@@H]54)C2` it is 13.4%. The figure for `O=S(=O)(c1ccccc1)n1ccc(-c2ccc3c(c2)CCO3)n1` is 85.6%; for `COC1=CC(c2ccc[nH]2)=N/C1=C\c1[nH]c(C)c(CCCn2cc(CCCCCCCCC[C@@H]3Cc4cc(O)ccc4C4CC[C@]5(C)[C@@H](O)CC[C@H]5C43)nn2)c1C` (stereo partly drawn) it is 67.1%. Regarding `CCn1cc(C(=O)O)c(=O)c2cc(F)c(N3CCN(S(=O)(=O)c4ccc(OC)c(OC)c4)CC3)cc21`, the growth is 78.9%.

On to `COc1cc2nc(SCc3cc(OC)c(OC)c(OC)c3)n(Cc3ccccc3)c(=O)c2cc1OC`, for which the growth was 16.7%.

In the case of `O=[N+]([O-])c1cc(S(=O)(=O)OCC2CO2)ccc1Cl` (stereo not drawn), the growth was 95.3%.

For the compound `Nc1c(C(=O)Nc2ccccc2)sc2nc3c(cc12)CCC3`, the growth was 90.3%.

Consider `COc1ccc([N+](=O)[O-])c(/C=C/C(=O)c2ccccn2)c1`, for which the growth was 13.3%. As for `CC(C(=O)n1cc(-c2ccccc2)c(-c2ccccc2)c1)c1ccccc1` (stereo not drawn), the figure is 102%; as for `CCNCc1ccncc1`, 92%. As to `NCCSC(c1ccccc1)(c1ccccc1)c1ccccc1`, the growth is 3.39% (active). The figure for `O=C(O)c1ccc(-n2c(=O)c3ccccc3c3ccccc3c2=O)cc1` is 92.8%; for `COc1cc(/C=C2\C=C(c3ccc(F)cc3)N(Cc3ccccc3)C2=O)cc(OC)c1OC` it is 25.9%. As for `COc1ccc(/C=C2\C(=O)N(C(=O)c3csc(NC(C)=O)n3)N=C2C)cc1`, the figure is 86.9%; as for `COc1cccc(NC(=O)Cn2cc3c(=O)oc4ccccc4c3n2)c1`, 111%. As for `CNC(C)=O`, the figure is 95%; as for `C=C1C(=O)O[C@H]2[C@H](O)[C@@H](C)CCC/C(C)=C/CC[C@@]3(C)O[C@@H]3C[C@@H]12`, 78.6%. On to `CC(=O)Nc1ccc(S(=O)(=O)NC(CCC(=O)Nc2ccc(Cl)cc2)C(=O)O)cc1` (stereo not drawn), for which the growth was 110%. The figure for `Cn1c(C(N)=O)cc2c1-c1nc(NC3CCCCC3)ncc1CCC2` is 85.1%.

On to `Cc1nc2sccn2c1-c1csc(Nc2ccccc2Cl)n1`, for which the growth was 17%. As for `Cc1ccc(Cn2c(-c3cccs3)nc3ccccc32)cc1`, the figure is 93.2%; as for `COC1=CC(c2ccc[nH]2)=N/C1=C\c1[nH]c(C)c(C(=O)CCCCC(=O)Nc2ccccc2)c1C`, 76.6%; as for `COc1ccc(-c2cn[nH]c2-c2cc(OC)c3c(c2)OCCO3)cc1`, 12%. As for `COc1ccc(/C=C/c2nc(N3CCOCC3)c3cc(F)c(F)cc3n2)cc1OC`, the figure is 6.52% (active); as for `O=c1oc2cc(OS(=O)(=O)c3ccc(F)cc3)ccc2c2c1CCCCC2`, 63.8%. As to `CCn1cc(C(=O)O)c(=O)c2cc(F)c(N3CCN(S(=O)(=O)c4ccc(Cl)cc4Cl)CC3)cc21`, the growth is 1.8% (active).

On to `O=C(CN1CCN(c2cc3c(cc2F)c(=O)c(C(=O)O)cn3C2CC2)CC1)Nc1ccc(C(=O)/C=C/c2ccccc2)cc1`, for which the growth was 19%. The figure for `O=C(CC(O)c1ccncc1)c1ccccc1` (stereo not drawn) is 90.9%.

For `CCn1cc(C(=O)O)c(=O)c2cc(F)c(N3CCN(S(=O)(=O)c4cccc5ccccc45)CC3)cc21`, the growth is 8.41% (active). The figure for `CCN(CC)CCCC(C)N=c1cc(Nc2cc(=NC(C)CCCN(CC)CC)c3cc(OC)ccc3o2)oc2ccc(OC)cc12` (stereo not drawn) is -55.8% (active). For `NC(=S)NN=C1CCCCC1`, the growth is 68.8%.
